The text below walks through data of PubChem BioAssay.

The test system of experiment [1] is XIP peptide (Xip251-270) binding. The experiment can be described thus: small-molecule binders of XIP peptide, primary screen, biochemical, small-molecule microarray, fluorescence 635/667 nm, 0.1 µg/mL protein (AID 1182). To be noted: fluorescent protein binding, 635 nm, higher = more signal, called active from +8 up or from −8 down.
The subject of another experiment is XIP peptide (Xip251-270). The experiment can be described thus: small-molecule binders of XIP peptide, primary screen, biochemical, small-molecule microarray, fluorescence 635/667 nm, 0.5 µg/mL protein (AID 1183). The following applies: small-molecule microarray binding, fluorescence 635 nm; higher = more signal.
The nature of experiment [2]: Plasmodium falciparum growth inhibition, primary screen, strain 3D7, DAPI fluorescence, 100 nL (AID 1184).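 Note: parasites grown inside human red blood cells in medium with human serum.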 The following applies: P. falciparum 3D7 growth, 3 d, higher = more signal.
For experiment [3], the target named is Homeobox protein Hox-A13 (Mus musculus) (UniProt Q62424). The experiment can be described thus: inhibitors of HoxA13-DNA binding, primary screen, biochemical, fluorescence polarization, labeled oligonucleotide (AID 1185). To be noted: 15 min, higher = more signal, called active from +8 up or from −8 down.
A short description of experiment [4]: inhibitors of hydroxyurea-induced Chk1 phosphorylation, primary screen, imaging, HeLa, phospho-Chk1 antibody, percent positive cells (AID 1186). The following applies: hydroxyurea-induced phospho-Chk1 immunofluorescence imaging, higher = more signal.
Experiment [5] can be described thus: inhibitors of hydroxyurea-induced Chk1 phosphorylation, primary screen, imaging, HeLa, phospho-Chk1 nuclear intensity (AID 1187). To be noted: hydroxyurea-induced phospho-Chk1 immunofluorescence imaging, higher = more signal.

The source made the active and inactive calls. Unless noted, the rule behind the calls is not given here.

Sequence of Homeobox protein Hox-A13 (Mus musculus) (Q62424 whole entry, looked up): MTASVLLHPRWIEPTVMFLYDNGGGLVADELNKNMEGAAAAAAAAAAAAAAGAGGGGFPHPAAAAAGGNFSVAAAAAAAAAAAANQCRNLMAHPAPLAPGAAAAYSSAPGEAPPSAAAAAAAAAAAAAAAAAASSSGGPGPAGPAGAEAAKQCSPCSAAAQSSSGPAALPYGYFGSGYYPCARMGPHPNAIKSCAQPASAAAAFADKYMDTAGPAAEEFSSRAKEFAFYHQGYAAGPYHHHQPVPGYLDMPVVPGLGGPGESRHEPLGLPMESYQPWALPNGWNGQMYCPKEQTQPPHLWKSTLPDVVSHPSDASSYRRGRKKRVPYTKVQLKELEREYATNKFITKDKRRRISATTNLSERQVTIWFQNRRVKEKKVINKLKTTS

Take `COC(=O)[C@@]1(CCS(=O)(=O)c2ccccc2)N=C(c2ccc(OCCCO)cc2)O[C@H]1c1ccccc1CN=[N+]=[N-]`: the composite z-score in experiment [1] was 1.24 (inactive); in the experiment with XIP peptide (Xip251-270) it was 0.769. Further, the z-score is -2.07 in experiment [2], -0.977 (inactive) in experiment [3], -0.395 (inactive) in experiment [4] and -0.74 (inactive) in experiment [5].

In the case of `NCCCCCCNC(=O)[C@@H]1C[C@@H]2C(=O)NCC(=O)N2[C@@H]1c1ccc(O)cc1`, the results for the composite z-score (in experiment [1]; in the experiment with XIP peptide (Xip251-270)) were -0.0092 (inactive) and 0.755, respectively. Besides, the z-score in experiment [2] was -0.634; in experiment [3] it was -1.98 (inactive); in experiment [4] it was 0.563 (inactive); in experiment [5], 0.457 (inactive).

As to `CC(C)C(O)C1C=CC2C(=O)NC(=O)C2N1Nc1ccc(Cl)cc1Cl` (configuration not stated), the composite z-score in experiment [1] is 0.471 (inactive); in the experiment with XIP peptide (Xip251-270), -0.615. Besides, the z-score was 0.0359 in experiment [2], -3.95 (inactive) in experiment [3], 0.998 (inactive) in experiment [4] and 0.237 (inactive) in experiment [5].

As for `COc1ccc(-c2cc3c(c(-c4ccc(Oc5ccccc5)cc4)n2)[Si](C(C)C)(C(C)C)OC3)cn1`, the composite z-score in experiment [1] was -0.0527 (inactive); with XIP peptide (Xip251-270), 0.0792. The z-score in experiment [2] is -1.34; in experiment [3], -1.79 (inactive); in experiment [4] it was -0.265 (inactive); in experiment [5], 0.0655 (inactive).

Consider `CCCCCCc1nc(-c2ccc(OC)nc2)cc2c1[Si](C(C)C)(C(C)C)O[C@H]2c1ccccc1`, for which the values for the composite z-score (in experiment [1]; with XIP peptide (Xip251-270)) were -0.652 (inactive) and -0.487, respectively. In addition, the z-score in experiment [2] is -0.421; in experiment [3], -2.62 (inactive); in experiment [4], -0.732 (inactive); in experiment [5] it was -0.722 (inactive).

For `COc1cc2c(cc1OC)CN(C(=O)[C@@H]1[C@H]3C(=O)O[C@H](c4ccccc4)[C@H](c4ccccc4)N3[C@H](c3ccccc3OCCO)[C@@]13C(=O)Nc1ccc(C#CCCO)cc13)CC2`, the composite z-score in experiment [1] is 2.75 (inactive); with XIP peptide (Xip251-270), 0.827. For the same compound, the z-score in experiment [2] was -2.18; in experiment [3], 3.45 (inactive); in experiment [4], 0.14 (inactive); in experiment [5], 0.598 (inactive).

As for `COC(=O)[C@@]1(Cc2ccc(F)cc2)[C@H]2c3cc(C(=O)N(C)C)n(Cc4ccc(Cl)c(C(F)(F)F)c4)c3C[C@H]2CN1C(=O)c1ccccc1`, the composite z-score is -0.512 (inactive) in experiment [1] and 0.503 in the experiment with XIP peptide (Xip251-270). Moreover, the z-score in experiment [2] is -1.6; in experiment [3], -2.75 (inactive); in experiment [4], 1.09 (inactive); in experiment [5] it was 0.528 (inactive).

For `C=C(CCCC)/C(=C/C[C@@H](OC(C)=O)c1ccc(OCCO)cc1)c1cnc2ccccc2c1`, the composite z-score is 0.591 (inactive) in experiment [1] and 0.751 in the experiment on XIP peptide (Xip251-270). The z-score is -3 in experiment [2], -3.65 (inactive) in experiment [3], -0.66 (inactive) in experiment [4] and -0.0832 (inactive) in experiment [5].

With `O=C1c2ccccc2[C@](Cc2ccccc2I)(C(=O)NCCN2CCOCC2)[C@H](c2ccc(CO)cc2)N1Cc1ccccc1Cl`, the composite z-score was 1.08 (inactive) in experiment [1] and 0.862 in the experiment on XIP peptide (Xip251-270). The z-score is -1.47 in experiment [2], -4.29 (inactive) in experiment [3], -0.206 (inactive) in experiment [4] and -0.183 (inactive) in experiment [5].

As to `COC(=O)[C@@]1(Cc2ccc(F)cc2)[C@H]2c3cc(C(=O)N(C)C)n(Cc4ccccc4)c3C[C@H]2CN1C(=O)c1ccccc1`, the composite z-score in experiment [1] was 0.578 (inactive); with XIP peptide (Xip251-270) it was 0.766. Moreover, the z-score in experiment [2] was -1.41; in experiment [3], -3.11 (inactive); in experiment [4] it was 1.33 (inactive); in experiment [5], 1.2 (inactive).

As to `CC(C)C(=C=CC[C@H](O)c1ccc(OCCO)cc1)CCO`, the composite z-score in experiment [1] was 0.427 (inactive); with XIP peptide (Xip251-270), -0.107. Also, the z-score in experiment [2] was -2.19; in experiment [3] it was -3.96 (inactive); in experiment [4], 0.805 (inactive); in experiment [5], 0.505 (inactive).

Regarding `CCOC(=O)C[C@H]1[C@H](OC(=O)c2ccc(-c3ccccc3)cc2)[C@@H](NC(=O)Cc2ccc(OC)cc2)c2cc(OCCCO)ccc2N1C(=O)c1ccccc1`, the composite z-score in experiment [1] is -0.243 (inactive); in the experiment on XIP peptide (Xip251-270), -0.464. Also, the z-score in experiment [2] was -0.791; in experiment [3], -2.14 (inactive); in experiment [4], 0.2 (inactive); in experiment [5], 0.106 (inactive).

For `CO[C@H]1O[C@H](CO)[C@@H](OC(=O)Nc2ccccc2)[C@H](OC(=O)Nc2ccccc2)[C@@H]1OC(=O)Nc1ccccc1`, the composite z-score in experiment [1] was 0.228 (inactive); with XIP peptide (Xip251-270), 0.642. Moreover, the z-score was -1.43 in experiment [2], -6.12 (inactive) in experiment [3], 0.0303 (inactive) in experiment [4] and 0.502 (inactive) in experiment [5].

With `CC(C)C[C@@H]1NC(=O)[C@@H]2C[C@H](C(=O)O)[C@H](c3cccc(OCCO)c3)N2C1=O`, the composite z-score in experiment [1] is 1.04 (inactive); with XIP peptide (Xip251-270), 0.708. Also, the z-score was -0.222 in experiment [2], -2.76 (inactive) in experiment [3], 0.0342 (inactive) in experiment [4] and 0.153 (inactive) in experiment [5].

Turning to `C=CCNC(=O)[C@H]1[C@@H]2C(=O)O[C@@H](c3ccccc3)[C@@H](c3ccccc3)N2[C@@H](c2ccccc2OCCO)[C@]12C(=O)Nc1ccc(C#CCC(C(=O)OC)C(=O)OC)cc12`, the composite z-score was 0.924 (inactive) in experiment [1] and 0.737 with XIP peptide (Xip251-270). Further, the z-score in experiment [2] is -2.25; in experiment [3], -2.6 (inactive); in experiment [4] it was -0.0106 (inactive); in experiment [5], 0.259 (inactive).

Regarding `O=C1O[C@@H](c2ccccc2)[C@@H](c2ccccc2)N2[C@@H](c3ccccc3OCCO)[C@]3(C(=O)Nc4ccccc43)[C@@H](C(=O)Nc3nc4ccccc4s3)[C@H]12`, the composite z-score was 1.13 (inactive) in experiment [1] and 0.797 in the experiment with XIP peptide (Xip251-270). The z-score in experiment [2] is -1.54; in experiment [3], 1.91 (inactive); in experiment [4] it was 0.489 (inactive); in experiment [5] it was 0.794 (inactive).

Consider `CCCCCN1CC=CC23O[C@@H]4C=CCCOC(=O)C4[C@H]2C(=O)N(CCCCCO)[C@@H]3C1=O` (some centres not stated), for which the composite z-score in experiment [1] was 0.382 (inactive); in the experiment on XIP peptide (Xip251-270), -0.0494. Moreover, the z-score in experiment [2] is 0.798; in experiment [3], -4.21 (inactive); in experiment [4] it was 0.251 (inactive); in experiment [5], 0.408 (inactive).
